Source: PubChem BioAssay AID1159580 (chemical genetic matrix, 2015)
Where “and” joins values, the source holds several entries; their conditions need not be identical. Equal values may be shown once. The whole screen tested about 5,500 compounds, of which about 2,000 (36%) were called active. Not shown: some 18% with an inconclusive outcome. No stated cut-off is given here; in the data, active means normalized growth mostly below about 0.91 (no sharp cut-off); inconclusive means no clear call, values can overlap the other calls; inactive means mostly above about 0.92. Some of the results follow.

Test: chemical genetic growth profiling, strain panel (AID 1159580);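 further: tested at 20 µM; growth read once vehicle control cultures reached saturation at 30 °C; 1 = growth at the plate median or of vehicle wells; lower values mean less growth of the strain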
Details: growth OD

Measured: normalized growth

CNC1(C)C2CCC(C2)C1(C)C (stereo unspecified)
active: S. cerevisiae deletion strains, locus YOR231W, strain MKK1, active compounds read low 0.824
inactive: S. cerevisiae deletion strains, locus YJR075W, strain HOC1, active compounds read low 1 and 1.01 | S. cerevisiae deletion strains, locus YKL009W, strain mrt4, active compounds read low 1.03 | S. cerevisiae deletion strains, locus YKL068W, active compounds read low 0.989 | S. cerevisiae deletion strains, locus YKL085W, strain MDH1 (second series), active compounds read low 1.02 | S. cerevisiae deletion strains, locus YKL085W, strain MDH1, active compounds read low 1.02 | S. cerevisiae deletion strains, locus YKL160W, strain elf1, active compounds read low 0.97 | S. cerevisiae deletion strains, locus YKL190W, strain CNB1, active compounds read low 0.977 | S. cerevisiae deletion strains, locus YKR001C, strain vps1, active compounds read low 0.997 | S. cerevisiae deletion strains, locus YKR026C, strain gcn3, active compounds read low 1 | S. cerevisiae deletion strains, locus YKR091W, strain srl3, active compounds read low 1 | S. cerevisiae deletion strains, locus YLL001W, strain dnm1, active compounds read low 0.948 | S. cerevisiae deletion strains, locus YLL026W, active compounds read low 0.996 | S. cerevisiae deletion strains, locus YLL041C, strain sdh2, active compounds read low 0.988 | S. cerevisiae deletion strains, locus YLR027C, strain aat2, active compounds read low 0.996 | S. cerevisiae deletion strains, locus YLR039C, strain RIC1, active compounds read low 0.959 | S. cerevisiae deletion strains, locus YLR058C, strain SHM2, active compounds read low 0.979 | S. cerevisiae deletion strains, locus YLR102C, strain apc9, active compounds read low 0.981 | S. cerevisiae deletion strains, locus YLR113W, strain HOG1, active compounds read low 0.934 | S. cerevisiae deletion strains, locus YLR221C, strain rsa3, active compounds read low 0.976 | S. cerevisiae deletion strains, locus YLR258W, strain gsy2, active compounds read low 1.02 | S. cerevisiae deletion strains, locus YLR262C, strain YPT6 (second series), active compounds read low 1 | S. cerevisiae deletion strains, locus YLR262C, strain YPT6, active compounds read low 0.934 | S. cerevisiae deletion strains, locus YLR268W, strain sec22, active compounds read low 0.965 | S. cerevisiae deletion strains, locus YLR320W, strain mms22, active compounds read low 0.982 | S. cerevisiae deletion strains, locus YLR330W, strain CHS5, active compounds read low 0.987 | S. cerevisiae deletion strains, locus YLR342W, strain FKS1 (second series), active compounds read low 1.08 | S. cerevisiae deletion strains, locus YLR342W, strain FKS1, active compounds read low 0.99 | S. cerevisiae deletion strains, locus YLR357W, strain rsc2, active compounds read low 0.987 | S. cerevisiae deletion strains, locus YLR370C, strain arc18, active compounds read low 0.989 | S. cerevisiae deletion strains, locus YLR371W, strain rom2, active compounds read low 1.01 | S. cerevisiae deletion strains, locus YLR384C, strain iki3, active compounds read low 1 | S. cerevisiae deletion strains, locus YLR418C, strain cdc73, active compounds read low 0.909 | S. cerevisiae deletion strains, locus YML016C, strain PPZ1, active compounds read low 0.993 | S. cerevisiae deletion strains, locus YML032C, strain rad52, active compounds read low 1.03 | S. cerevisiae deletion strains, locus YML120C, strain ndi1, active compounds read low 0.979 | S. cerevisiae deletion strains, locus YML124C, strain tub3, active compounds read low 0.995 | S. cerevisiae deletion strains, locus YMR058W, strain fet3, active compounds read low 0.995 | S. cerevisiae deletion strains, locus YMR078C, strain ctf18, active compounds read low 0.999 | S. cerevisiae deletion strains, locus YMR125W, strain sto1, active compounds read low 0.987 | S. cerevisiae deletion strains, locus YMR129W, active compounds read low 0.998 | S. cerevisiae deletion strains, locus YMR205C, strain PFK2, active compounds read low 0.983 | S. cerevisiae deletion strains, locus YMR223W, strain ubp8, active compounds read low 1.04 | S. cerevisiae deletion strains, locus YMR231W, strain pep5, active compounds read low 0.998 | S. cerevisiae deletion strains, locus YMR263W, strain SAP30, active compounds read low 0.966 and 1 | S. cerevisiae deletion strains, locus YMR307W, strain GAS1, active compounds read low 1.06 | S. cerevisiae deletion strains, locus YNL067W, strain RPL9B, active compounds read low 0.976 | S. cerevisiae deletion strains, locus YNL071W, strain lat1, active compounds read low 0.993 | S. cerevisiae deletion strains, locus YNL128W, strain TEP1, active compounds read low 0.946 and 1.02 | S. cerevisiae deletion strains, locus YNL153C, strain GIM3, active compounds read low 0.962 | S. cerevisiae deletion strains, locus YNL175C, strain NOP13, active compounds read low 0.998 | S. cerevisiae deletion strains, locus YNL183C, strain NPR1, active compounds read low 0.971 | S. cerevisiae deletion strains, locus YNL197C, strain WHI3, active compounds read low 1.02 | S. cerevisiae deletion strains, locus YNL209W, strain ssb2, active compounds read low 0.992 | S. cerevisiae deletion strains, locus YNL224C, strain SQS1, active compounds read low 1.01 | S. cerevisiae deletion strains, locus YNL233W, strain BNI4, active compounds read low 0.98 | S. cerevisiae deletion strains, locus YNL248C, strain rpa49, active compounds read low 0.982 | S. cerevisiae deletion strains, locus YNL250W, strain rad50, active compounds read low 0.995 | S. cerevisiae deletion strains, locus YNL271C, strain bni1, active compounds read low 0.996 | S. cerevisiae deletion strains, locus YNL298W, strain CLA4, active compounds read low 0.99 | S. cerevisiae deletion strains, locus YNL307C, strain MCK1, active compounds read low 0.999 | S. cerevisiae deletion strains, locus YNL322C, strain KRE1 (second series), active compounds read low 1 | S. cerevisiae deletion strains, locus YNL322C, strain KRE1, active compounds read low 0.978 | S. cerevisiae deletion strains, locus YNR049C, strain mso1, active compounds read low 0.996 | S. cerevisiae deletion strains, locus YNR052C, strain pop2, active compounds read low 0.992 | S. cerevisiae deletion strains, locus YOL006C, strain TOP1, active compounds read low 0.951 | S. cerevisiae deletion strains, locus YOL012C, strain htz1 0.652 | S. cerevisiae deletion strains, locus YOL147C, strain pex11, active compounds read low 0.996 | S. cerevisiae deletion strains, locus YOR001W, strain rrp6, active compounds read low 0.964 | S. cerevisiae deletion strains, locus YOR061W, strain CKA2, active compounds read low 0.958 | S. cerevisiae deletion strains, locus YOR069W, strain VPS5, active compounds read low 0.993 | S. cerevisiae deletion strains, locus YOR070C, strain gyp1, active compounds read low 0.997 | S. cerevisiae deletion strains, locus YOR080W, strain dia2, active compounds read low 0.999 | S. cerevisiae deletion strains, locus YOR083W, strain WHI5 (second series), active compounds read low 1.01 | S. cerevisiae deletion strains, locus YOR083W, strain WHI5, active compounds read low 0.978 | S. cerevisiae deletion strains, locus YOR106W, strain vam3, active compounds read low 0.987 | S. cerevisiae deletion strains, locus YOR136W, strain idh2, active compounds read low 1.01 | S. cerevisiae deletion strains, locus YOR144C, strain elg1, active compounds read low 0.99 | S. cerevisiae deletion strains, locus YOR184W, strain ser1, active compounds read low 1.05 | S. cerevisiae deletion strains, locus YOR265W, strain rbl2, active compounds read low 0.989 | S. cerevisiae deletion strains, locus YOR270C, strain vph1, active compounds read low 0.991 | S. cerevisiae deletion strains, locus YOR290C, strain snf2, active compounds read low 0.958 | S. cerevisiae deletion strains, locus YOR316C, strain cot1, active compounds read low 0.985 | S. cerevisiae deletion strains, locus YPL051W, strain arl3, active compounds read low 0.999 | S. cerevisiae deletion strains, locus YPL055C, strain LGE1, active compounds read low 0.935 | S. cerevisiae deletion strains, locus YPL078C, strain atp4, active compounds read low 0.983 | S. cerevisiae deletion strains, locus YPL106C, strain sse1, active compounds read low 0.979 | S. cerevisiae deletion strains, locus YPL240C, strain hsp82, active compounds read low 0.989 | S. cerevisiae deletion strains, locus YPL241C, strain CIN2, active compounds read low 1 | S. cerevisiae deletion strains, locus YPL256C, strain CLN2, active compounds read low 0.946 | S. cerevisiae deletion strains, locus YPR119W, strain clb2, active compounds read low 0.993 | S. cerevisiae deletion strains, locus YPR141C, strain kar3, active compounds read low 0.968 | S. cerevisiae deletion strains, locus YPR163C, strain tif3, active compounds read low 0.991 | S. cerevisiae deletion strains, locus YPR167C, strain met16, active compounds read low 0.983 | S. cerevisiae deletion strains, strain wtn01, active compounds read low 0.974 | S. cerevisiae strains, strain wild type, active compounds read low 0.991
